Experiment [1] addresses Ubiquitin carboxyl-terminal hydrolase 1 (Homo sapiens) (UniProt O94782). Nature of the experiment: Inhibitors of USP1/UAF1: Pilot qHTS (AID 504865; active means well fitted inhibition curve with a large enough effect;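 further: rhodamine fluorescence freed from ubiquitin-rhodamine substrate followed over time; top concentration of the series differs between compounds; on the % scale 0 is the no-effect control and ±100 the full control effect; nearly all actives have a fitted effect of over 35% in size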). The method, boiled down: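 Enzyme-free wells gave the negative control, while test wells held 1nM USP1/UAF1 preincubated with compound for 15 min at room temperature. Ub-Rho at 150nM final started the reaction, and fluorescence at 480/540 nm was recorded kinetically.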

The target in experiment [2] is Bile acid receptor (Homo sapiens) (UniProt Q96RI1). Nature of the experiment: qHTS assay for small molecule antagonists of farnesoid X receptor signaling (AID 588526). Further: on the % scale 0 is the no-effect control and ±100 the full control effect. The method, boiled down: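 Concentration-response titrations were fitted to the Hill equation for half-maximal inhibition and maximal response, with data normalised to 50 uM chenodeoxycholic acid and DMSO control wells. Cells: FXR-UAS-bla HEK293T, dialyzed FBS.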
Chain of Bile acid receptor (Homo sapiens) (Q96RI1 whole entry, looked up): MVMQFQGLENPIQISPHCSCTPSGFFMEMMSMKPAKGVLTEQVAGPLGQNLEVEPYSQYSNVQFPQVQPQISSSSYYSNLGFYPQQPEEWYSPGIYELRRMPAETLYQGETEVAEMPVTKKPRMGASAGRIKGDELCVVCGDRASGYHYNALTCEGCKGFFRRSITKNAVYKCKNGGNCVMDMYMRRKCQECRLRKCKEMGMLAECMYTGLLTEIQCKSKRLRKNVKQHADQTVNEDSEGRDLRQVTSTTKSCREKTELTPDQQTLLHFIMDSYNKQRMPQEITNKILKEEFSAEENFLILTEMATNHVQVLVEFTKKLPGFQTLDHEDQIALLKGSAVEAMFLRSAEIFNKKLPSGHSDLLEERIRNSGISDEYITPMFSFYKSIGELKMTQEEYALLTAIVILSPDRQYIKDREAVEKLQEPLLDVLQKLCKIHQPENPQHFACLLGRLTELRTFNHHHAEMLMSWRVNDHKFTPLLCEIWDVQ
In general terms: In qHTS, concentration-response curves come from the screen itself.

Experiment [3] concerns the target Glucocorticoid receptor (Homo sapiens) (UniProt P04150). Nature of the experiment: qHTS assay for small molecule antagonists of glucocorticoid receptor signaling (AID 588533; active means well fitted inhibition curve with a large enough effect in the signal ratio, with a control signal flat, not every such curve was filed as active; the % refers to the signal ratio;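 further: cells stimulated with 2 nM dexamethasone as agonist; on the % scale 0 is the no-effect control and ±100 the full control effect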). In outline:
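Antagonist-mode qHTS: compound titrations added to GRE-bla HeLa cells, then dexamethasone 2 nM final; 18 h, 37 C. CCF4 FRET fluorescence normalized to dexamethasone and DMSO; IC50 from Hill fit.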

Experiment [4] is described as follows: qHTS assay for small molecule antagonists of peroxisome proliferator-activated receptor delta signaling (AID 588535; active means well fitted inhibition curve with a large enough effect in the signal ratio, with a control signal flat, not every such curve was filed as active; the % refers to the signal ratio;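 on max response: cells co-treated with a PPAR-delta agonist as stimulator during compound exposure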). As to conditions: HEK293T PPARd-UAS-bla, beta-lactamase FRET ratio, 18 h; 460 nm channel. The method, boiled down:
(§1)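 GeneBLAzer PPAR-delta-UAS-bla HEK293T cells in medium with 2% charcoal/dextran FBS were preincubated 5 hrs at 37 C, then given compounds, incubated 18 hrs at 37 C, and read by CCF4 beta-lactamase fluorescence; IC50 from Hill fits.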

The target in experiment [5] is Peroxisome proliferator-activated receptor delta (Homo sapiens) (UniProt Q03181). The experiment is described as above. The method, boiled down: as §1
Chain of Peroxisome proliferator-activated receptor delta (Homo sapiens) (Q03181 whole entry, looked up): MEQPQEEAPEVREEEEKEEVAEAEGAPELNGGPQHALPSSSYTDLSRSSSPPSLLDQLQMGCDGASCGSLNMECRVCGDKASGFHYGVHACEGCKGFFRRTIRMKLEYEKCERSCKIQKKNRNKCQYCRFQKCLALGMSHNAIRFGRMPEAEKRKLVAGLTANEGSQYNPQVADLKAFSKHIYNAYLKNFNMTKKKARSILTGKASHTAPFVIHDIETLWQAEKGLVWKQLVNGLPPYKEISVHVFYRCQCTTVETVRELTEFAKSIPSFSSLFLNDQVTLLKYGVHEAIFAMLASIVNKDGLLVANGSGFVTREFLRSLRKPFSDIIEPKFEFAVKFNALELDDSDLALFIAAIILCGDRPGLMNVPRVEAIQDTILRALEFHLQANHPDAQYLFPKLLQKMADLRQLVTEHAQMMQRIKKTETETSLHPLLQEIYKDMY
The target in experiment [6] is Peroxisome proliferator-activated receptor gamma (Homo sapiens) (UniProt P37231). Kind of experiment: qHTS assay for small molecule agonists of peroxisome proliferator-activated receptor gamma signaling (AID 588536; active means well fitted curve in the direction sought with a large enough effect in the signal ratio, with a control signal flat, not every such curve was filed as active; the % refers to the signal ratio;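 further: 0% = DMSO basal wells and 100% = rosiglitazone at 2 µM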). The method, boiled down: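 Test agents, titrated, stimulated HEK293 UAS-bla cells overnight (16 h, 37 C). Substrate CCF4 was then added for two hours at room temperature before fluorescence reading.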
Chain of Peroxisome proliferator-activated receptor gamma (Homo sapiens) (P37231 whole entry, looked up): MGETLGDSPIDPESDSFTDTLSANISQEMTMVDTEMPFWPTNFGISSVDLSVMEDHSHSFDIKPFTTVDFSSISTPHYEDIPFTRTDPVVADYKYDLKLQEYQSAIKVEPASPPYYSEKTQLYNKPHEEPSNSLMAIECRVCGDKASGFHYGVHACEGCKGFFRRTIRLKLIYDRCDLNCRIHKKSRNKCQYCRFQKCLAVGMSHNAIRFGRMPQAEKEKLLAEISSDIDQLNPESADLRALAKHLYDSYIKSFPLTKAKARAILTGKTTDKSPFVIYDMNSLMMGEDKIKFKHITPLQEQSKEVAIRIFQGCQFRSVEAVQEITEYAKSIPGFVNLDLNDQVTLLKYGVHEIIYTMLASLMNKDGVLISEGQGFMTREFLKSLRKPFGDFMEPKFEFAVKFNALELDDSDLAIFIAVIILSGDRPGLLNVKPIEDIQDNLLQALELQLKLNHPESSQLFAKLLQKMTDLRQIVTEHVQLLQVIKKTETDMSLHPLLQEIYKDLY

For experiment [7] the target is unchanged. Kind of experiment: qHTS assay for small molecule antagonists of peroxisome proliferator-activated receptor gamma signaling (AID 588537; active means well fitted inhibition curve with a large enough effect in the signal ratio, with a control signal flat, not every such curve was filed as active; the % refers to the signal ratio;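 further: reporter cells co-stimulated with 50 nM rosiglitazone agonist during compound treatment; % of control where 0% means no effect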). In outline:
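PPAR-gamma-UAS-bla HEK293 cells (3000/well, 1% charcoal/dextran-stripped FBS) were preincubated 6-6.5 h at 37 C, given titrated compounds, then stimulated with 50 nM rosiglitazone for 16 h. Beta-lactamase activity was read with CCF4 dye; IC50 came from Hill fits.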

Experiment [8] addresses Vitamin D3 receptor (Homo sapiens) (UniProt P11473). Nature of the experiment: qHTS assay for small molecule antagonists of vitamin D receptor signaling (AID 588541).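 Further: receptor activated by calcitriol during compound treatment; series mostly up to about 77 µM; on the % scale 0 is the no-effect control and ±100 the full control effect.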 In outline: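 VDR-UAS-bla HEK293T cells (2000/well, 2% charcoal-stripped FBS) were treated with titrated compounds plus 1-alpha,25-dihydroxyvitamin D3 (50 nM or 3 nM final) for 16 h at 37 C. CCF4 beta-lactamase fluorescence was read; Hill fits gave IC50.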

Experiment [9] shares this target. Kind of experiment: qHTS assay for small molecule agonists of vitamin D receptor signaling (AID 588543).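 Further: 0% = DMSO basal and 100% = reference agonist control.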 In outline:
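Measured: β-lactamase reporter activity (CCF4, 405 nm excitation, 460/530 nm emission) in HEK293T VDR-UAS-bla cells after 16 h compound exposure at 37 °C. Normalization against 50 nM 1α,25-dihydroxyvitamin D3 and DMSO; Hill-fit EC50.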

Experiment [10] is described as follows: qHTS assay for small molecule agonists of retinoid X receptor alpha signaling (AID 588544).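 On activation: 0% = DMSO basal wells and 100% = reference agonist.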 Particulars: HEK293T RXRa-UAS-bla, beta-lactamase reporter, 18 h; 530 nm emission.
Experiment [11] deals with Retinoic acid receptor RXR-alpha (Homo sapiens) (UniProt P19793). The experiment is described as above.
Chain of Retinoic acid receptor RXR-alpha (Homo sapiens) (P19793 whole entry, looked up): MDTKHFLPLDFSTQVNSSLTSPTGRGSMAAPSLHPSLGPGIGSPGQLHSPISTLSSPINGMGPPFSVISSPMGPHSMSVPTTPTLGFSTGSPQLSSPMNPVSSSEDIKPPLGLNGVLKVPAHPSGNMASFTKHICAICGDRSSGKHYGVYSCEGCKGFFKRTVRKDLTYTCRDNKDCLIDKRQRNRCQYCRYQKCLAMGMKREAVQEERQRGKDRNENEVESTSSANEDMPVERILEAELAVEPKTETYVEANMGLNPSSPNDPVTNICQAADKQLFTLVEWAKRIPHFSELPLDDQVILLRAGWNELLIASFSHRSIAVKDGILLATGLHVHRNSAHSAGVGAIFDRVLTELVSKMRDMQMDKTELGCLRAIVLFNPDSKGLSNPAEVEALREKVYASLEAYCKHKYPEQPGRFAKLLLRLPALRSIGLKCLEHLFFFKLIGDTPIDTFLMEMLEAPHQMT
Experiment [12] has as its target Estrogen receptor (Homo sapiens) (UniProt P03372). Kind of experiment: qHTS assay for small molecule antagonists of estrogen receptor alpha signaling (AID 588513; active means well fitted curve in the direction sought with a large enough effect in the signal ratio, with a control signal flat, not every such curve was filed as active; the % refers to the signal ratio; further: potency means the concentration at half of the fitted maximal effect). In outline: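 Antagonist-mode qHTS in ER-alpha-UAS-bla HEK 293 cells: compound titration, 0.5nM estradiol for 18 h, CCF4 fluorescence, Hill-derived IC50.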
Experiment [13] addresses Glucocorticoid receptor (Homo sapiens) (UniProt P04150). Nature of the experiment: qHTS assay for small molecule agonists of glucocorticoid receptor signaling (AID 588532; active means well fitted curve in the direction sought with a large enough effect in the signal ratio, with a control signal flat; the % refers to the signal ratio;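 further: 100% = dexamethasone at 0.1 µM and 0% = DMSO only wells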). Particulars: HeLa MMTV-bla, beta-lactamase ratio, agonist, 18 h; stronger effect = higher value; percent of dexamethasone control, DMSO zero. The method, boiled down:
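Stimulation of a glucocorticoid response element-driven beta-lactamase gene was measured in HeLa cells. Responses were scaled between DMSO basal and 0.1 uM dexamethasone, then fitted for half-maximal stimulation.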

Experiment [14] has as its target Estrogen receptor (Homo sapiens) (UniProt P03372). Nature of the experiment: qHTS assay for small molecule agonists of estrogen receptor alpha signaling (AID 588514).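 Further: 0% = vehicle only and 100% = reference agonist; nearly all actives have a fitted effect of over 70% in size.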 In outline: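 ER-alpha-UAS-bla GripTite HEK 293 cells in medium with 2% charcoal/dextran-treated FBS were treated with compound titrations at 37 C for 18 hrs; beta-lactamase reporter read by CCF4 fluorescence after 2 hrs at RT.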

Values joined by “and” are separate entries in the source; they are usually repeats but may differ in a detail not shown here. Identical values can stand only once. Records with an inconclusive call do not appear. The source holds several records for some structures; these can differ, active in one and inactive in another. Active and inactive are the calls of the source. Unless noted, the call rests on the fitted dose curve.

Chain of Estrogen receptor (Homo sapiens) (P03372 whole entry, looked up): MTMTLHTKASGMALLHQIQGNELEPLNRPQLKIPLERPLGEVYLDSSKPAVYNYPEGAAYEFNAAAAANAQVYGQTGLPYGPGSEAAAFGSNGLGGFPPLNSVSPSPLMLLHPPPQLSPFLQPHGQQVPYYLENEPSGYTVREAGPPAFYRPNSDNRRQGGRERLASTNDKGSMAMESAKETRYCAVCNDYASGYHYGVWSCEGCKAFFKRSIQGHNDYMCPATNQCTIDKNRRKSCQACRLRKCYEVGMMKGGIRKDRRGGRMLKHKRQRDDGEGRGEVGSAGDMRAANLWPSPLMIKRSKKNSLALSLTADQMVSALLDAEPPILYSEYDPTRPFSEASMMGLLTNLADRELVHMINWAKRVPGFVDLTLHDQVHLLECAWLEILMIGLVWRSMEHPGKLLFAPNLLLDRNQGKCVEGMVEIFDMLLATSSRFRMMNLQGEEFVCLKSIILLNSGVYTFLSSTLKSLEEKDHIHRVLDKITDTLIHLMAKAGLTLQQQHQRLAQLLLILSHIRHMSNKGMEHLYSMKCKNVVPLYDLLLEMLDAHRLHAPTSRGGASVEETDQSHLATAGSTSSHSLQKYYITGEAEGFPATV
Chain of Ubiquitin carboxyl-terminal hydrolase 1 (Homo sapiens) (O94782 whole entry, looked up): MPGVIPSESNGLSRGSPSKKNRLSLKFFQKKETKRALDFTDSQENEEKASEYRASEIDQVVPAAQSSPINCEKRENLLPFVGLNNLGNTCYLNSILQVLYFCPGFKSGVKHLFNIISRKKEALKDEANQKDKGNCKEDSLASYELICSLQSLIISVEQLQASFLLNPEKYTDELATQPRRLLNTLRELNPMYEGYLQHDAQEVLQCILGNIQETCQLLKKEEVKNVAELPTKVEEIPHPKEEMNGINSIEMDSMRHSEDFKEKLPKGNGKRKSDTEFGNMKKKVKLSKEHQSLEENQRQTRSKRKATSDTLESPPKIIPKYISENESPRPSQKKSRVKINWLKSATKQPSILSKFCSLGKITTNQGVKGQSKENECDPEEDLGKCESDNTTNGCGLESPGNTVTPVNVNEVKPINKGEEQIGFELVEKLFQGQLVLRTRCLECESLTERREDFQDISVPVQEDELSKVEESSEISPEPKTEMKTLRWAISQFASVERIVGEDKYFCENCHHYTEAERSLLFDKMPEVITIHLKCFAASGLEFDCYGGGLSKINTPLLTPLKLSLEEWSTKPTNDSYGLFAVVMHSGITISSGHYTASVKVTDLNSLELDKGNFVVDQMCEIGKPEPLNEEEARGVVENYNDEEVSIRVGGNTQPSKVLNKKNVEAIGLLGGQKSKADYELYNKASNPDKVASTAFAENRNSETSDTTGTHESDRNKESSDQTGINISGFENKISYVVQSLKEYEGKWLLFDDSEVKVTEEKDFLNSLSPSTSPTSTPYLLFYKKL
Chain of Vitamin D3 receptor (Homo sapiens) (P11473 whole entry, looked up): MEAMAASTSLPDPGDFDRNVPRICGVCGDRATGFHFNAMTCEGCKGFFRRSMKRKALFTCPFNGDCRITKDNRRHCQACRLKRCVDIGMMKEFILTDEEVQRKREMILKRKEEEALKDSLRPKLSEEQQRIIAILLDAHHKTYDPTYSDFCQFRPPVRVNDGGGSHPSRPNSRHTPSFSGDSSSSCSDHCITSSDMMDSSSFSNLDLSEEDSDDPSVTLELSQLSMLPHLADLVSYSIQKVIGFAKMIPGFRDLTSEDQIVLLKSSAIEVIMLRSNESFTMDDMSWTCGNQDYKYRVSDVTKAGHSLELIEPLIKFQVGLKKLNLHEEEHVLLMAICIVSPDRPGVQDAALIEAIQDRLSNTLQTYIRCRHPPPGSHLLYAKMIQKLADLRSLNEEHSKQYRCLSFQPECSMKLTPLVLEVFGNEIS
Chain of Glucocorticoid receptor (Homo sapiens) (P04150 whole entry, looked up): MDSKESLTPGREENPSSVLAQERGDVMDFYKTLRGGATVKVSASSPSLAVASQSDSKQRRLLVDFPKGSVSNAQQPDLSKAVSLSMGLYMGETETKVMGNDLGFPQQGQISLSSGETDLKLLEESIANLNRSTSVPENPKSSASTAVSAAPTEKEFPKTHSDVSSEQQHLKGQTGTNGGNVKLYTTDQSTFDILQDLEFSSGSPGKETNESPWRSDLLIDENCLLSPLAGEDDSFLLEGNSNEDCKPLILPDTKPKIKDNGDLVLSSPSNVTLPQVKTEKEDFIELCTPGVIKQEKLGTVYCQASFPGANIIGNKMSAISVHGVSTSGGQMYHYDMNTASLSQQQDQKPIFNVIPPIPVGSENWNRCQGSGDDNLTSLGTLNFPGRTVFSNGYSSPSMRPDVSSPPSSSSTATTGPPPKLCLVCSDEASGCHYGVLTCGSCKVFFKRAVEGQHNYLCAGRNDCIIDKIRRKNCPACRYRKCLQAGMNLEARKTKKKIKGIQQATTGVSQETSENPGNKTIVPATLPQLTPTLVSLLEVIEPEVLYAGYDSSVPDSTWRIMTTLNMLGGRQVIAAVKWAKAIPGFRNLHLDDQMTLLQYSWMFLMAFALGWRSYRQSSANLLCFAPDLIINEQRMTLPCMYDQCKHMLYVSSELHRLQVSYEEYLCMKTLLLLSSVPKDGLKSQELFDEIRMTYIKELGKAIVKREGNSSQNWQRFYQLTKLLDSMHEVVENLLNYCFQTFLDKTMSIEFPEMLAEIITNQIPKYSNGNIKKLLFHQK

Consider `Cc1ncc[nH]1`, for which the Potency entry in experiment [1] and in [3] was “inactive” in each case. Further, the result in [2], in [5], in experiment [6], in experiment [7], in experiment [8] and in [9] was inactive. Moreover, the max response in experiment [4] was found to be 34.3%; in experiment [10], 5.14%.

As to `CCCCO`, in experiment [1], the Potency entry was “inactive”. Besides, the call in experiment [2], in experiment [5], in experiment [6], in experiment [7], in experiment [8] and in experiment [9] was inactive. Further, the call in experiment [11] was inactive. The max response is 1.82% in [4]; -9.48% and 0.366% in experiment [10].

In the case of `Nc1ccc(N=Nc2ccccc2)c(N)n1`, the Potency entry in [12] was “inactive and 35.5 µM [inhibitor] (active)”. Further, in experiment [13], the activation was -10.4% (inactive) and 1.07% (inactive). In addition, in [3], the Potency result was “inactive”. In addition, the max response in [4] is -2.71% and -25%; in experiment [10] it was -10.9%. Moreover, the molecule was classed as inactive in experiment [5], in experiment [6], in experiment [7], in experiment [8] and in experiment [9].

With `CC/C=C\C/C=C\C/C=C\CCCCCCCC(=O)O`, the Potency entry in experiment [12] and in [14] was “inactive” in each case. The result in experiment [2], in [8] and in experiment [9] was inactive.

As to `CN(CCO)CC(O)Cn1cnc2c1c(=O)n(C)c(=O)n2C` (stereo unspecified) (tested in a mixture with another compound), the Potency result in [1] was “inactive”. The result in experiment [2], in [5] and in experiment [6] was inactive. The max response in experiment [4] is 15.9%; in experiment [10] it was -8.02%.

For the molecule `OB(O)O`, the Potency result in experiment [12] and in experiment [3] was “inactive” each time. The molecule was called inactive in experiment [2], in experiment [5], in experiment [6], in [7], in [8] and in [9]. In experiment [13], the activation was -3.94% (inactive) and -21.4% (inactive). In addition, the max response in experiment [4] is 1.13%; in experiment [10] it was -5.98% and -1.26%.

Regarding `CO[C@@H]1[C@H](OC(=O)/C=C/C=C/C=C/C=C/C(=O)O)CC[C@]2(CO2)[C@H]1[C@@]1(C)O[C@@H]1CC=C(C)C`, the Potency entry in experiment [14] and in experiment [3] was “inactive” throughout. Further, in experiment [13], the activation is -1.18% (inactive). In addition, the max response in [4] was 39.3%; in experiment [10], 11.1%. Further, the result in experiment [5], in [6], in experiment [7] and in experiment [9] was inactive.

Regarding `O.O.O.O.O.O.O.O=S(=O)([O-])[O-].[Co+2]`, in [1], the Potency result was “inactive”. In addition, the outcome in experiment [6] and in [7] was inactive. The max response in experiment [10] was 2.89%.

On to `N[C@@H](Cc1cc(I)c(Oc2ccc(O)c(I)c2)c(I)c1)C(=O)O`, for which the activation in experiment [13] is -18.8% (inactive). In addition, the Potency entry in experiment [3] was “inactive”. For the same molecule, the max response in [4] was determined as 53.8%; in [10] it was 1.66%. The outcome in [5], in experiment [7], in experiment [8] and in [9] was inactive.

On to `CC1=CC(=O)NS(=O)(=O)O1`, for which the Potency result in experiment [1] and in experiment [3] was “inactive” in each case. Moreover, the molecule was called inactive in experiment [2], in [5], in experiment [6], in [7], in experiment [8] and in experiment [9]. Besides, the activation in experiment [13] was -3.71% (inactive). Also, the max response in experiment [4] was 2.47% and 22.8%; in experiment [10], -7.78%.

For the molecule `CO`, the Potency result in experiment [1] is “inactive”. Besides, the max response in [4] was -4.23%; in [10], -9.41%. Further, the molecule was classed as inactive in experiment [5], in experiment [6], in experiment [8] and in experiment [9].
